An excerpt weighted towards active compounds, which were near 19% of everything screened.
IL-1B inflam inh = inflammasome signaling inhibition, IL-1 beta readout | THP-1 LPS/ATP IL-1B secretion, AlphaLISA, 16 h; hits give low values | activity change, % at 57.5 µM | hit rate 4.7% among 360,000 | AID 743279; in the data active = activity change below about -50%; inconclusive = mostly about -30% to -49%
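THP-1 cells pretreated 1 hr with compounds (up to 57.5 uM final), then stimulated with LPS (250 ng/mL final) plus ATP (1.25 mM final); secreted IL-1B measured by AlphaLISA after 16 hr, decreased signal indicating inhibition.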
DT40 TDP1 no CPT = qHTS for Inhibitors of human tyrosyl-DNA phosphodiesterase 1 (TDP1): qHTS in cells in absence of CPT | DT40 Tdp1-/- hTDP1 cells, no CPT, ATP luminescence, 48 h | hit rate 15% among 420,000 | Potency, µM (doses to about 46.2 µM), for inactives: top-dose activity change, negative = growth inhibition, hits mostly inhibitors; note: potency is the fitted concentration of half-maximal effect; nearly all actives have a fitted effect of over 55% in size
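Chicken DT40 Tdp1-/- cells stably complemented with human TDP1 were seeded at 400 cells/well with DMSO in place of 20 nM camptothecin. After compound pinning, cells grew at least 48 hr at 37 °C; viability read by CellTiter-Glo luminescence.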
TDP1 cell CPT = DT40-hTDP1 cell growth loss with CPT; AID 686979; Potency, µM (series often up to 46.2 µM), without a hit: at the highest dose activity change, negative = growth inhibition, most hits filed as inhibitors; hit rate 12% among 420,000; chicken DT40 Tdp1-/-;hTDP1 cells + 20 nM CPT, ATP luminescence, 48 h; note: potency is the fitted concentration of half-maximal effect; nearly all actives have a fitted effect of over 55% in size
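Chicken DT40 Tdp1-/- cells complemented with human TDP1, 400 cells/well, exposed to compounds plus 20 nM camptothecin for at least 48 h at 37 C; viability read as ATP content by CellTiter-Glo luminescence.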
HT1080NT lethal = kills 2HG-producing HT-1080-NT fibrosarcoma cells; HT-1080-NT fibrosarcoma viability, CellTiter-Glo ATP luminescence, 48 h; Potency, µM (series often up to 46.1 µM), inactives show at the highest dose activity, negative = less viability, actives largely listed as cytotoxic; hit rate 1.6% among 360,000;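 note: NT is the 2HG producing partner of a matched IDH1 knockdown line; potency is the fitted concentration of half-maximal effect; 0% = DMSO-treated cells and -100% = media-only wells without cells; nearly all actives have a fitted effect of over 55% in size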
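Viability by CellTiter-Glo luminescence after 48 h compound exposure at 37C of HT-1080-NT cells (750/well, RPMI, 5% FBS). % activity scaled between DMSO wells and medium-only wells, then curve-fitted and categorized by curve class.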
HT1080 IDH1KD tx = HT-1080 IDH1 knockdown cell toxicity (counter line); AID 686971; HT-1080 IDH1 knockdown viability, ATP luminescence, 48 h; hit rate 2% among 360,000; Potency, µM (doses to about 46.1 µM), without a hit: at the highest dose activity, negative = toxicity, hits mostly cytotoxic;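 note: potency is the fitted concentration of half-maximal effect; 0% = DMSO wells and -100% = cell-free medium wells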
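IDH1KD HT-1080 cells, 750/well, RPMI + 5% FBS; compound pinned after 2 h settling; 48 h, 37 °C; CellTiter-Glo luminescence; % activity normalised to DMSO and no-cell wells; curves fitted, classed by r2 and efficacy.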
* marks the source's active call; other numbers are inactive results; u = inconclusive; x = no result shown; [ ] = another dose, or the depositor's remark. Unless noted, calls come from the whole dose curve; as a rule, active = well fitted curve in the direction sought with a large enough effect; inconclusive = small, poorly fitted or top-dose-only effect, or another doubt; inactive = no such curve, though single readings can be large; an effect the other way counts as inactive or inconclusive. Unless noted, % is set by controls: 0 for no effect and ±100 for the full control effect.

SMILES	IL-1B inflam inh	DT40 TDP1 no CPT	TDP1 cell CPT	HT1080NT lethal	HT1080 IDH1KD tx
CCOc1ccc(NC(=O)CSc2nccn(-c3ccc4c(c3)OCCO4)c2=O)cc1	8	15µM*	-27%	-3%	-6%
O=C(O)c1cccc(NC(=O)c2ccc(COc3ccc(Cl)cc3)cc2)c1	-2	18%	2%	1%	-12%
COc1ccc(C(CNC(=O)c2cccc(S(=O)(=O)N3CCc4ccccc43)c2)N(C)C)cc1 (configuration not stated)	-75*	10µM*	u	-6%	-14%
COc1ccccc1CNC(=O)[C@H](C)N1C(=O)N2CCc3c([nH]c4ccccc34)[C@@]2(C)C1=O	-4	18µM*	29µM*	3%	2%
Cc1oc(-c2ccc(Cl)cc2)nc1CN1CCCC(C(=O)NC2CC2)C1 (configuration not stated)	-18	10µM*	16µM*	1%	-6%
Cc1nc(-c2ccc([N+](=O)[O-])cc2)sc1C(=O)O	12	-24%	-29%	1%	-6%
COc1ccc(Nc2nc(N)nc(CN3CCOCC3)n2)cc1	-10	u	-30%	5%	2%
CNc1ncncc1-c1ccccc1C	x	6%	-16%	x	x
Cc1ccc2nc(-c3ccc(Cl)cc3)c(Cc3ccccn3)n2c1	-3	16µM*	18µM*	-24%	-18%
CCCn1c(=O)[nH]c(=O)c2c1nc(-c1ccc(OC(F)(F)C(F)C(F)(F)F)cc1)n2CCOC (configuration not stated)	26	16µM*	u	-13%	-8%
Fc1ccc(-c2nnc3ccc(N4CCc5ccccc5C4)nn23)cc1	-89*	8.2µM*	9.2µM*	0%	-20%
COc1ccc2c(c1)C(=NN)c1cc(OC)ccc1-2	-1	u	16µM*	-15%	u
CCCCOc1ccc(C(O)(CCC)CCN2CCOCC2)cc1 (configuration not stated)	0	16µM*	21µM*	-8%	-25%
CC(=O)C(Sc1ncnc2sc3c(c12)CCCC3)C(C)=O	27	u	13µM*	u	-25%
NC(=O)C1=CC2C3C=CC2(O)C(=O)OC3O1 (configuration not stated)	-96*	5.8µM*	5.2µM*	u	21µM*
Cc1ccccc1-c1nc(CN2CCCC(C(=O)NCCCN3CCOCC3)C2)c(C)o1 (configuration not stated)	-23	u	3%	-26%	-2%
CC1(C)C2([N+](=O)[O-])CN3CC1([N+](=O)[O-])CN(C2)C3c1ccccc1 (configuration not stated)	-13	-4%	11%	2%	0%
COc1ccc(/C=C/c2nc3cc(-c4ccccc4)ccc3o2)cc1O	-18	9.2µM*	9.2µM*	u	u
Cc1cccc(NC(=O)Cc2csc(COc3cccc(C)c3)n2)c1	x	-21%	-22%	x	x
CN1CCCC2(CCN(S(=O)(=O)c3ccccc3)CC2)C1	x	11%	-6%	x	x
C=C(C)COc1ccc(-c2[nH]ncc2Oc2ccccc2OCC)c(O)c1	-63*	-23%	u	u	26µM*
CC12CCC(C/C1=N\N=C1\NC(=O)/C(=C\c3cccc(Br)c3)S1)C2(C)C (configuration not stated)	-68*	u	u	-16%	-23%
COc1ccc(NC(=O)C2CC23CCN(Cc2cccc4ncccc24)CC3)cc1Cl (configuration not stated)	x	u	-29%	x	x
FC(F)Oc1ccc(-c2csc(NNC3=NCCCCC3)n2)cc1	-93*	15µM*	4.6µM*	u	u
CN(Cc1ccccc1)Cc1nc2scc(-c3ccccc3)c2c(=O)[nH]1	-4	u	13µM*	-5%	0%
Cc1ccccc1Cn1c2ccccc2c2cnn(CC(=O)NCC(C)c3ccccc3)c(=O)c21 (configuration not stated)	x	-44%	u	x	x

Assay outcomes deposited in PubChem BioAssay by National Center for Advancing Translational Sciences (NCATS).
